Pf growth 48h = P. falciparum growth inhibition at 48 hours (one generation) | P. falciparum luciferase growth in erythrocytes, 48 h | Potency, µM (doses to about 28.7 µM), for inactives: at the highest dose activity change, negative = inhibition, usual class: inhibitors | actives 5.9% (n = 310,000) | AID 504832; further: potency means the concentration at half of the fitted maximal effect
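Firefly luciferase activity from engineered P. falciparum reports growth; inhibitors lower the luminescent signal. Cultures contained 2% hematocrit erythrocytes at 0.1% final parasitemia.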
Pf growth 96h = inhibits malaria parasite growth, 96 h. P. falciparum luciferase reporter growth, 96 h. Potency, µM (top dose mostly 28.7 µM), for the others: at the highest dose activity change, negative = inhibition, usual class: inhibitors. actives 6.9% (n = 320,000). AID 504834; further: potency means the concentration at half of the fitted maximal effect
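Erythrocytes infected with luciferase-expressing P. falciparum were dispensed at 2% hematocrit and 0.05% parasitemia (final), then incubated with compounds 96 hours at 37 C in 5% CO2. Luminescence after detection reagent addition reported growth.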
HCV inh = HCV inhibition; Huh7.5.1 HCVcc-Cre infection, luciferase reporter, 44 h; Potency, µM (titrated, usually from 41.8 µM), for the others: at the highest dose activity change, negative = inhibition, most hits filed as inhibitors; actives 3.4% (n = 340,000); further: potency means the concentration at half of the fitted maximal effect
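Seed cells (1,000/well) for 4 h; treat with compound and infect with HCVcc-Cre, moi about 0.5. Incubate 44 h, then detect luciferase activity.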
HCMV antiviral = inhibitors of human cytomegalovirus; HFF cells, HCMV-luciferase reporter, 72 h; active compounds read low; activity change, negative = inhibition, % at 57.5 µM; actives 4.5% (n = 410,000); AID 1259415; in the data active means activity change below about -60%; inconclusive means no clear call, values can overlap the other calls; inactive means above about -39%
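Two compound doses tested in HFFs infected with HCMV-luciferase, MOI 1 PFU/cell, 72 h at 37C. Lysate luminescence read with OneGlo; data normalized against buffer-only and 10uM Salinomycin inhibitor controls.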
Lassa entry inh = inhibitors of Lassa virus binding or cell entry | AID 540256 | Lassa virus pseudotype entry inhibition, cell reporter | Potency, µM (highest dose often 37.9 µM), for inactives: at the highest dose activity change, negative = inhibition, most hits filed as inhibitors | actives 1.2% (n = 300,000); calls by dose curve; tested in HEK293 cells; further: potency means the concentration at half of the fitted maximal effect; nearly all actives have a fitted effect of over 50% in size
Marburg entry inh = blocks Marburg virus binding to or entry into cells; Marburg virus pseudotyped entry inhibition, cell reporter; Potency, µM (doses to about 37.8 µM), for inactives: at the highest dose activity change, negative = inhibition, most hits filed as inhibitors; actives 1.8% (n = 300,000); AID 540276; calls by dose curve; tested in HEK293 cells; further: potency means the concentration at half of the fitted maximal effect
* hit, by the source's call; ? = inconclusive; . = not tested or not shown; [ ] = dose if it differs, or a comment. Shown are actives, neighbours in structure and some others; about 14% of the full set was active somewhere. Unless noted, the call rests on the fitted dose curve; in most records, active means well fitted inhibition curve with a large enough effect; inconclusive means small, poorly fitted or top-dose-only effect, or another doubt; inactive means no such curve, though single readings can be large or run the other way. On the % scale 0 is the no-effect control and ±100 the full control effect.

SMILES | Pf growth 48h | Pf growth 96h | HCV inh | HCMV antiviral | Lassa entry inh | Marburg entry inh
Fc1cc(F)cc(NC(=S)Nc2ccccc2N2CCOCC2)c1 | -13% | -5% | -22% | -62* | -9%[46.1 µM] | ?
CC(=O)c1cccc(OCC(=O)N2CCN(c3ccc(C(F)(F)F)cn3)CC2)c1 | -28% | 7.4µM* | ? | -19 | . | .
Cc1c(CN2CCC(n3nccc3NC(=O)C3CCOC3)CC2)[nH]c2ccccc12 (stereo not drawn) | 11% | -11% | . | ? | 6% | -6%
COC(=O)c1c(-c2ccc(SC)cc2)sc2ccc(OC)cc12 | . | . | 45%[8.37 µM] | 197 | . | .
COc1ccc(C(=O)NC2CC2)cc1OC1CCN(Cc2ccc(F)cc2)CC1 | -20% | ? | . | 29 | 10% | -1%
CNc1cncc(-c2c(OC)cccc2OC)n1 | . | . | . | -103* | . | .
Nc1ccc2ncccc2c1N | ? | ? | ? | -36 | -20% | ?
CCc1nccc2c1[nH]c1ccccc12 | 0% | ? | 11µM* | . | . | .
COc1ccc(CNC(=O)CN(c2ccc(C(C)C)cc2)S(=O)(=O)c2c(C)noc2C)cc1 | -14% | ? | 10µM* | -31 | . | .
CCc1ccc(NC(=O)c2ccc3c(c2)CCN3S(C)(=O)=O)cc1 | . | . | . | 5 | . | .
O=C(N/N=C/C1CC=CCC1)c1ccccc1O (stereo not drawn) | -12% | 1% | -3% | -25 | 11% | -4%
O=C(NCCc1ccccc1)c1ccc2c(c1)OCCO2 | -30% | -4% | 22% | -79* | 0.35µM* | 0.45µM*
COc1ccccc1C(=O)Nc1ccc2nc(SCC(=O)N(C)c3ccccc3)sc2c1 | . | . | . | -65* | ? | ?
COCCN1CC(O)=C(c2nc3ccccc3c(=O)[nH]2)C1=N | ? | -66% | 14% | 17 | 29% | -6%
CCN1C(=NCCCOC(C)C)N[C@H](c2ccccc2)[C@H](C(=O)OC)[C@H]1C | . | . | . | . | ? | 0%[14.2 µM]
COc1ccc(CCNC(=O)c2cccc(NC(=O)CC3SC(N4CCCCC4)=NC3=O)c2)cc1OC (stereo not drawn) | 12µM* | ? | -8% | 26 | 0% | 11%
O=CN1CCN(C=O)C(O)C1O (stereo not drawn) | . | . | 25% | -5 | 0% | -4%
CCOc1cc2c(cc1O)C(=NO)CC1C2CCC2(C)C(O)CCC12 (stereo not drawn) | . | . | ? | -76* | ? | ?
COC(=O)[C@@]1(Cc2ccc(F)cc2)[C@H]2c3cc(C(=O)N(C)C)n(Cc4nc5ccccc5[nH]4)c3C[C@H]2CN1C(=O)c1ccccc1 | 1.5µM* | 3.7µM* | ? | -31 | ? | -29%
COCC(=O)n1nc(-c2ccc(C)cc2)nc1NCc1ccc(F)cc1 | 0%[5.75 µM] | 1% | -8% | -16 | -7% | 10%[46.1 µM]
O=C(CNC(=O)c1ccc2c(c1)S(=O)(=O)N=C1CCCCCN12)Nc1ccc(F)c(F)c1 | 10µM* | ? | -3% | -15 | -27%[46.1 µM] | 9%
O=C(CCl)Nc1cccn2ncnc12 | 10µM* | . | ? | -60* | ? | ?
C[N+]12CCCC[C@@H]1CCC(=C(c1cccs1)c1cccs1)C2 (stereo partly drawn) | 4.3µM* | -9% | . | . | . | .
COCCNc1nc(N)c([N+](=O)[O-])c(NCC2CCCO2)n1 (stereo not drawn) | -2% | -5% | 1% | 39 | 6% | 14%
COc1ccc(-c2nc3cc(NC(=O)COc4ccccc4C)ccc3o2)cc1 | . | . | . | 42 | ? | ?
Cc1ccc(CNC(=O)CN(c2ccc(C(C)C)cc2)S(=O)(=O)c2c(C)noc2C)cc1 | -8% | 10µM* | -9% | 10 | . | .

Assay outcomes: PubChem BioAssay, National Center for Advancing Translational Sciences (NCATS)
